The molecules below were run against T1, Tyrosyl-tRNA synthetase, putative (Trypanosoma cruzi (strain CL Brener)) (UniProt Q4DSP6) (assay: Trypanosoma cruzi tyrosyl tRNA synthetase (TcYRS) SOP). Conditions: 30 µM.
T1 sequence (whole entry): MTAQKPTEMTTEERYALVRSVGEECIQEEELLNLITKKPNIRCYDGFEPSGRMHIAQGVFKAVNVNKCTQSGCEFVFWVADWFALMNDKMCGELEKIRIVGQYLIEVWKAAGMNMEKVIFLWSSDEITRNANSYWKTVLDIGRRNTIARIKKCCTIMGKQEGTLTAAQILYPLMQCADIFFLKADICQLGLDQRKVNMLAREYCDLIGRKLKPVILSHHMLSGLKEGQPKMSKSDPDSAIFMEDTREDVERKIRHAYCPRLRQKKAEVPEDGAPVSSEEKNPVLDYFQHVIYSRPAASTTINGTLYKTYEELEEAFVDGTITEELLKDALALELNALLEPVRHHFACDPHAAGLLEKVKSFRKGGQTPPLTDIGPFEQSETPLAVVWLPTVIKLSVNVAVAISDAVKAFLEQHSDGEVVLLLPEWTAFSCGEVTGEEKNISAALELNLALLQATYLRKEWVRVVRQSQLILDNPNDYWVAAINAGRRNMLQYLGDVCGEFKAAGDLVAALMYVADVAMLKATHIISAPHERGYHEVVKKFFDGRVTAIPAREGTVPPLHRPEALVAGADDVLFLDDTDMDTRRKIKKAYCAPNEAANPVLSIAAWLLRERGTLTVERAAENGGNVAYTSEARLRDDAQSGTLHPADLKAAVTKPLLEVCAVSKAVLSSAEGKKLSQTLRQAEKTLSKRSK
Assay type: functional
Design: scale not given: direction of the effect not stated beside the values

Question: How did the Percent Effect turn out when `CCc1nc(C2CCCN2C(=O)c2ccc3c(c2)nnn3CC)no1` (stereo not given) was run?
Answer: 0%

Question: With `c1cnnc(N2CCCC2CNCc2nc(-c3ccsc3)no2)c1` (stereo not given) as the molecule, how does the Percent Effect read?
Answer: 6.02%

Question: `CC(=O)N1N=C(c2ccccc2)OC1C(=O)NCCC1=CCCCC1` (stereo not given) was tested. Which Percent Effect did it give?
Answer: 5%

Question: How did the Percent Effect turn out when `CCO[C@@H]1CO[C@@]2(CCCN(S(=O)(=O)c3cccnc3)C2)C1` was run?
Answer: 5.13%

Question: How did the Percent Effect turn out when `Cc1ccc(C(=O)N2CCC3(CC2)COC(COc2ccccn2)C3)o1` (stereo not given) was run?
Answer: 12.8%

Question: With `CS(=O)(=O)NCC1CCCN(C(=O)COc2ccc(F)cc2)C1` (stereo not given) as the molecule, how does the Percent Effect read?
Answer: -146%

Question: With `CN1CC(c2ccccc2)CC12CCN(C(=O)c1c(Cl)cnn1C)CC2` (stereo not given) as the molecule, how does the Percent Effect read?
Answer: 14.6%

Question: With `O=C(NCc1cc[nH]n1)NCC(O)COc1cccc(F)c1` (stereo not given) as the molecule, how does the Percent Effect read?
Answer: 0%

Question: With `O=C1NC2(CCN(Cc3cccnc3)CC2)CC1c1ccncc1` (stereo not given) as the molecule, how does the Percent Effect read?
Answer: 10.3%

Question: With `CCSCCC(=O)NS(=O)(=O)c1ccc2c(c1)OCCO2` as the molecule, how does the Percent Effect read?
Answer: 10.8%

Question: With `CC(C)CN1CCN(C)C2(CCN(Cc3ccsc3)CC2)C1=O` as the molecule, how does the Percent Effect read?
Answer: 10%

Question: For `COc1c(C2CCCN2Cc2c(C)noc2C)c(C)nn1C` (stereo not given), which Percent Effect is on record?
Answer: 5.13%

Question: How did the Percent Effect turn out when `CC(C)(N)C(=O)N1CCCC1c1cncc(Oc2ccc(F)cc2)n1` (stereo not given) was run?
Answer: 15%

Question: `O=C1CC2(CCN(Cc3ccoc3)C2)CN1c1ccc2c(c1)OCO2` (stereo not given) was tested. Which Percent Effect did it give?
Answer: 10.3%

Question: Which Percent Effect does the source give for `CCC(NC(N)=O)c1ccccc1OCC(=O)N1CCCC1` (stereo not given) here?
Answer: 18.1%

Question: How did the Percent Effect turn out when `CCOc1ccccc1C(=O)N1CCCC1c1ncc2c(n1)CCNC2` (stereo not given) was run?
Answer: -2.5%

Question: How did the Percent Effect turn out when `Cc1cc(CN(C)C(=O)NCC(C)N2CCc3ccccc32)no1` (stereo not given) was run?
Answer: 7.06%

Question: Which Percent Effect does the source give for `Cc1ccc(CCN2CCC(N(C)Cc3noc(C4CC4)n3)C2)cc1` (stereo not given) here?
Answer: 8.43%

Question: How did the Percent Effect turn out when `CC(C)n1[nH]c(=O)c2c1NC(=O)CC2c1cccnc1` (stereo not given) was run?
Answer: 19.5%

Question: Which Percent Effect does the source give for `O=C(NCCOc1ccc2c(c1)CCC2)N1CCS(=O)(=O)CC1` here?
Answer: -1.21%

Question: `CCC(NC(=O)CC(F)(F)F)c1ccccc1OCC(=O)N1CCCC1` (stereo not given) was tested. Which Percent Effect did it give?
Answer: 20.5%

Question: `CC(C)CN1C[C@@H]2CN(C(=O)[C@H]3CCCO3)C[C@@H]2C1=O` was tested. Which Percent Effect did it give?
Answer: 12.5%

Question: Which Percent Effect does the source give for `CN1CCN(c2cc(CNC(=O)c3ccc(=O)[nH]n3)ccn2)CC1` here?
Answer: 18.1%

Question: `CC(=O)N1CC(=O)N(c2ccccc2)CC12CCN(CC1CC1)C2` (stereo not given) was tested. Which Percent Effect did it give?
Answer: -5.13%

Question: For `CC(C)c1ncc(S(C)(=O)=O)c(C2CCCNC2)n1` (stereo not given), which Percent Effect is on record?
Answer: 17.1%

Question: With `CC(C)c1noc(CCCC(=O)NC2CCS(=O)(=O)C2)n1` (stereo not given) as the molecule, how does the Percent Effect read?
Answer: 15.4%

Question: With `c1ccc(OCc2ccncc2)c(CNC2CCc3ncnn3C2)c1` (stereo not given) as the molecule, how does the Percent Effect read?
Answer: 18.1%

Question: With `O=C(Nc1ccccc1)C1=CC2(CCNCC2)c2ccccc21` as the molecule, how does the Percent Effect read?
Answer: -2.5%

Question: Which Percent Effect does the source give for `CC(NC(=O)N1CCN(c2ccc(Cl)cc2)CC1)C(=O)N1CCSCC1` (stereo not given) here?
Answer: 12.2%

Question: How did the Percent Effect turn out when `CC(C)N(Cc1nc2c(cnn2C)c(=O)[nH]1)c1ccccc1` was run?
Answer: 18.1%

Question: `CCc1nc(C2CCCN2C(=O)c2ncoc2CC)no1` (stereo not given) was tested. Which Percent Effect did it give?
Answer: 8.43%

Question: Which Percent Effect does the source give for `O=C(c1ccc(F)cc1F)N1C[C@@H](O)[C@H](N2CCOCC2)C1` here?
Answer: 17.5%

Question: With `Cc1cnn(CC2CCN(CC(O)COc3ccc(F)cc3)CC2)c1` (stereo not given) as the molecule, how does the Percent Effect read?
Answer: 0%

Question: Which Percent Effect does the source give for `Cc1cc(-c2nn(C)c(Cl)c2CN2CCOCC(O)C2)no1` (stereo not given) here?
Answer: 17.1%

Question: Which Percent Effect does the source give for `CC(=O)N(Cc1ncc(C)o1)C1CCN(CCCc2cnn(C)c2)C1` (stereo not given) here?
Answer: 12.8%

Question: How did the Percent Effect turn out when `Cc1ccc([C@@H]2CN(C(=O)c3ccc[nH]3)C[C@H]2NC(=O)C2CC2)cc1` was run?
Answer: 7.32%

Question: `Cc1cnn(CC2CN(CC(=O)NCc3ccccn3)CCO2)c1` (stereo not given) was tested. Which Percent Effect did it give?
Answer: 10.3%

Question: For `COc1ccc(C(=O)N2CC[C@H](CO)[C@H](O)C2)c(C)c1`, which Percent Effect is on record?
Answer: 9.76%

Question: For `Cc1nccn1C1CCCN(C(=O)COCC(F)(F)F)C1` (stereo not given), which Percent Effect is on record?
Answer: -1.21%

Question: Which Percent Effect does the source give for `O=C(CSc1ccc(F)c(F)c1)NS(=O)(=O)c1ccc2c(c1)OCCO2` here?
Answer: 8.43%

What follows are molecules tested against Chromo domain-containing protein 1 (Saccharomyces cerevisiae (strain ATCC 204508 / S288c) (Baker's yeast)) (UniProt P32657) (assay: ScCHD-1 Enzyme Inhibition Assay). Conditions: 30 µM.
Assay type: functional
Design: scale not given: direction of the effect not stated beside the values

Chain of Chromo domain-containing protein 1 (Saccharomyces cerevisiae (strain ATCC 204508 / S288c) (Baker's yeast)) (P32657 whole entry, the tested form may be a part): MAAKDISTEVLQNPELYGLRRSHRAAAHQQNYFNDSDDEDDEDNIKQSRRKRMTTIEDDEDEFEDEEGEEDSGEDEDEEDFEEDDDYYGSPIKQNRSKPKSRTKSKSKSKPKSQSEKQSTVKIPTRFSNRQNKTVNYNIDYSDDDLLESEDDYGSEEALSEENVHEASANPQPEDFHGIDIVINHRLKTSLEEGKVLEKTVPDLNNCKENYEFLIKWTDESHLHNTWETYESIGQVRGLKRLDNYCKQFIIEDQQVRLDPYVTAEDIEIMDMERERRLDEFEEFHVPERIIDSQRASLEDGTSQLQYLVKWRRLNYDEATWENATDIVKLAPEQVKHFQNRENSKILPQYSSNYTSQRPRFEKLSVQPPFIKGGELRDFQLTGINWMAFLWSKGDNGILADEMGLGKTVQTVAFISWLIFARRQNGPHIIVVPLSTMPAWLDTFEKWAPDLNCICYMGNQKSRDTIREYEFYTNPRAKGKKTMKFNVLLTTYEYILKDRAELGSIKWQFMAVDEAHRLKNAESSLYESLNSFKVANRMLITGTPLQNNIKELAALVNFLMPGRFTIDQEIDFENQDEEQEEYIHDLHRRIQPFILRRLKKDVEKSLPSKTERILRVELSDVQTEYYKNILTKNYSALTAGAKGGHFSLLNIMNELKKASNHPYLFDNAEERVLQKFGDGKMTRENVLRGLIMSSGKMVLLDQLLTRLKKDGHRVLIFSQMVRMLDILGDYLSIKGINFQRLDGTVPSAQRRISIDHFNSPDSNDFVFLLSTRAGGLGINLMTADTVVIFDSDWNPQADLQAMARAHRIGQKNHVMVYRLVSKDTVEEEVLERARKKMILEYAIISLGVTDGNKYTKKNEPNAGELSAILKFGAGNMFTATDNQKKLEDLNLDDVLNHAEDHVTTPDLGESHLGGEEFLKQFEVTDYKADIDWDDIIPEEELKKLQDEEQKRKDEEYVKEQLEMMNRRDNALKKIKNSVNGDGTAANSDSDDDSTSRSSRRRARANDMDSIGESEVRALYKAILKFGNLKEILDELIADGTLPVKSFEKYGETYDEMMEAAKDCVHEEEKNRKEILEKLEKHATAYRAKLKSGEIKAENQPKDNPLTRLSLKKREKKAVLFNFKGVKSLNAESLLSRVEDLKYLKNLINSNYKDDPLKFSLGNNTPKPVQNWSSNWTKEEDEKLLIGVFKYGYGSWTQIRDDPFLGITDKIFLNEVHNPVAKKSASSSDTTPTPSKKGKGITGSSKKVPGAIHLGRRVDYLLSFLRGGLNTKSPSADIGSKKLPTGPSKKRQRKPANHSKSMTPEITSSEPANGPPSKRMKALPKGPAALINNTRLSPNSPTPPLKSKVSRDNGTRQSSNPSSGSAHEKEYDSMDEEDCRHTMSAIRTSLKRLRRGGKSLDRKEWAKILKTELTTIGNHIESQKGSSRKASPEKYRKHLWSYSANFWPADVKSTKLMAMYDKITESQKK

Question: For `CCc1nc(C2CCCN2C(=O)c2ccc3c(c2)nnn3CC)no1` (stereo not given), which Percent Effect is on record?
Answer: -12.3%

Question: For `c1cnnc(N2CCCC2CNCc2nc(-c3ccsc3)no2)c1` (stereo not given), which Percent Effect is on record?
Answer: -1.74%

Question: For `CC(=O)N1N=C(c2ccccc2)OC1C(=O)NCCC1=CCCCC1` (stereo not given), which Percent Effect is on record?
Answer: -32.1%

Question: `CCO[C@@H]1CO[C@@]2(CCCN(S(=O)(=O)c3cccnc3)C2)C1` was tested. Which Percent Effect did it give?
Answer: 2.99%

Question: Which Percent Effect does the source give for `Cc1ccc(C(=O)N2CCC3(CC2)COC(COc2ccccn2)C3)o1` (stereo not given) here?
Answer: 18.6%

Question: With `CS(=O)(=O)NCC1CCCN(C(=O)COc2ccc(F)cc2)C1` (stereo not given) as the molecule, how does the Percent Effect read?
Answer: -6.15%

Question: With `CN1CC(c2ccccc2)CC12CCN(C(=O)c1c(Cl)cnn1C)CC2` (stereo not given) as the molecule, how does the Percent Effect read?
Answer: -3.11%

Question: For `O=C(NCc1cc[nH]n1)NCC(O)COc1cccc(F)c1` (stereo not given), which Percent Effect is on record?
Answer: -6.87%

Question: For `O=C1NC2(CCN(Cc3cccnc3)CC2)CC1c1ccncc1` (stereo not given), which Percent Effect is on record?
Answer: 4.74%

Question: For `CCSCCC(=O)NS(=O)(=O)c1ccc2c(c1)OCCO2`, which Percent Effect is on record?
Answer: -1.85%

Question: How did the Percent Effect turn out when `CC(C)CN1CCN(C)C2(CCN(Cc3ccsc3)CC2)C1=O` was run?
Answer: 1.23%

Question: With `COc1c(C2CCCN2Cc2c(C)noc2C)c(C)nn1C` (stereo not given) as the molecule, how does the Percent Effect read?
Answer: -8.53%

Question: Which Percent Effect does the source give for `CC(C)(N)C(=O)N1CCCC1c1cncc(Oc2ccc(F)cc2)n1` (stereo not given) here?
Answer: -24.2%

Question: How did the Percent Effect turn out when `O=C1CC2(CCN(Cc3ccoc3)C2)CN1c1ccc2c(c1)OCO2` (stereo not given) was run?
Answer: -0.51%

Question: With `CCC(NC(N)=O)c1ccccc1OCC(=O)N1CCCC1` (stereo not given) as the molecule, how does the Percent Effect read?
Answer: -6%

Question: Which Percent Effect does the source give for `CCOc1ccccc1C(=O)N1CCCC1c1ncc2c(n1)CCNC2` (stereo not given) here?
Answer: -31.8%

Question: How did the Percent Effect turn out when `Cc1cc(CN(C)C(=O)NCC(C)N2CCc3ccccc32)no1` (stereo not given) was run?
Answer: 4.85%

Question: Which Percent Effect does the source give for `Cc1ccc(CCN2CCC(N(C)Cc3noc(C4CC4)n3)C2)cc1` (stereo not given) here?
Answer: -4.27%

Question: For `CC(C)n1[nH]c(=O)c2c1NC(=O)CC2c1cccnc1` (stereo not given), which Percent Effect is on record?
Answer: -3.39%

Question: How did the Percent Effect turn out when `O=C(NCCOc1ccc2c(c1)CCC2)N1CCS(=O)(=O)CC1` was run?
Answer: -2.29%

Question: Which Percent Effect does the source give for `CCC(NC(=O)CC(F)(F)F)c1ccccc1OCC(=O)N1CCCC1` (stereo not given) here?
Answer: -2.48%

Question: Which Percent Effect does the source give for `CC(C)CN1C[C@@H]2CN(C(=O)[C@H]3CCCO3)C[C@@H]2C1=O` here?
Answer: -5.7%

Question: How did the Percent Effect turn out when `CN1CCN(c2cc(CNC(=O)c3ccc(=O)[nH]n3)ccn2)CC1` was run?
Answer: -2.33%

Question: With `CC(=O)N1CC(=O)N(c2ccccc2)CC12CCN(CC1CC1)C2` (stereo not given) as the molecule, how does the Percent Effect read?
Answer: -0.48%

Question: For `CC(C)c1ncc(S(C)(=O)=O)c(C2CCCNC2)n1` (stereo not given), which Percent Effect is on record?
Answer: -3.61%

Question: For `CC(C)c1noc(CCCC(=O)NC2CCS(=O)(=O)C2)n1` (stereo not given), which Percent Effect is on record?
Answer: -11%

Question: For `c1ccc(OCc2ccncc2)c(CNC2CCc3ncnn3C2)c1` (stereo not given), which Percent Effect is on record?
Answer: -0.669%

Question: How did the Percent Effect turn out when `O=C(Nc1ccccc1)C1=CC2(CCNCC2)c2ccccc21` was run?
Answer: -4.38%

Question: `CC(NC(=O)N1CCN(c2ccc(Cl)cc2)CC1)C(=O)N1CCSCC1` (stereo not given) was tested. Which Percent Effect did it give?
Answer: -1.19%

Question: Which Percent Effect does the source give for `CC(C)N(Cc1nc2c(cnn2C)c(=O)[nH]1)c1ccccc1` here?
Answer: -3.23%

Question: For `CCc1nc(C2CCCN2C(=O)c2ncoc2CC)no1` (stereo not given), which Percent Effect is on record?
Answer: 0.961%

Question: Which Percent Effect does the source give for `O=C(c1ccc(F)cc1F)N1C[C@@H](O)[C@H](N2CCOCC2)C1` here?
Answer: -25.9%

Question: `Cc1cnn(CC2CCN(CC(O)COc3ccc(F)cc3)CC2)c1` (stereo not given) was tested. Which Percent Effect did it give?
Answer: -2.59%

Question: With `Cc1cc(-c2nn(C)c(Cl)c2CN2CCOCC(O)C2)no1` (stereo not given) as the molecule, how does the Percent Effect read?
Answer: -4.79%

Question: With `CC(=O)N(Cc1ncc(C)o1)C1CCN(CCCc2cnn(C)c2)C1` (stereo not given) as the molecule, how does the Percent Effect read?
Answer: -12.6%

Question: Which Percent Effect does the source give for `Cc1ccc([C@@H]2CN(C(=O)c3ccc[nH]3)C[C@H]2NC(=O)C2CC2)cc1` here?
Answer: -6.72%

Question: For `Cc1cnn(CC2CN(CC(=O)NCc3ccccn3)CCO2)c1` (stereo not given), which Percent Effect is on record?
Answer: -8.5%

Question: For `COc1ccc(C(=O)N2CC[C@H](CO)[C@H](O)C2)c(C)c1`, which Percent Effect is on record?
Answer: -7.71%

Question: With `Cc1nccn1C1CCCN(C(=O)COCC(F)(F)F)C1` (stereo not given) as the molecule, how does the Percent Effect read?
Answer: -1.66%

Question: `O=C(CSc1ccc(F)c(F)c1)NS(=O)(=O)c1ccc2c(c1)OCCO2` was tested. Which Percent Effect did it give?
Answer: -1.38%

Reference: ChEMBL document CHEMBL3988442, “University of Dundee, Small-Polar-MMV Screening Library” (2021)
